19 compounds from PubChem BioAssay (EPA / NIEHS) can be followed below.

Experiment [1] is described as follows: ATG_NFI_CIS: Attagene CIS-FACTORIAL HepG2 Assay for human Nuclear Factor I (NFI) (AID 2282989). The following applies: HepG2 cis-regulatory reporter, NFI response element transcription; actives raise or lower the signal. An outline of the steps:
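Transient MRTU transfection of HepG2 → 24 h chemical dosing → total RNA, oligo(dT) RT → PCR, 6-FAM primer extension, HpaI cut → capillary electrophoresis. Endpoint fitted bidirectionally relative to DMSO.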

The target in experiment [2] is Myc proto-oncogene protein (Homo sapiens) (UniProt P01106). The experiment is described as follows: ATG_Myc_CIS: Attagene CIS-FACTORIAL HepG2 Assay for human Myelocytomatosis (Myc) Proto-Oncogene Transcription Factor (AID 2282990). The following applies: HepG2, Attagene cis-reporter transcription factor activity; actives raise or lower the signal. In short, it runs like this:
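Fluorescence intensity of reporter-specific cDNA fragments, separated by capillary electrophoresis, gives the signal. Transfected HepG2 cells carrying cis-promoter reporter constructs are incubated with compound for 24 h; DMSO serves as baseline.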

Experiment [3] is described as follows: ATG_NF_kB_CIS: Attagene CIS-FACTORIAL HepG2 Assay for human Nuclear Factor Kappa B (NF-kB) (AID 2282991). The following applies: HepG2 Attagene cis-factorial NF-kB reporter mRNA; actives raise or lower the signal. An outline of the steps:
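Endogenous transcription factor activity in HepG2 was captured via cis-regulated reporter constructs; after 24 h dosing, reporter mRNA was reverse-transcribed, amplified, fluorescently labelled and sized by capillary electrophoresis, with activity fitted bidirectionally relative to DMSO.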

Experiment [4] can be described thus: ATG_NRF2_ARE_CIS: Attagene CIS-FACTORIAL HepG2 Assay for human Nuclear Factor Erythroid 2 Related Factor 2 (NFR2) response to Antioxidant Response Elements (ARE) (AID 2282992).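 On AC50: reporter mRNA level measured by RT-PCR and capillary electrophoresis fluorescence.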 The following applies: HepG2 Attagene ARE/NRF2 reporter, transcription factor activity; actives raise or lower the signal. An outline of the steps:
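Endogenous transcription factor activity in human liver HepG2 cells is tracked via a cis-element-driven reporter within a multiplexed set. mRNA induction is read by RT-PCR and capillary electrophoresis after 24 h, with DMSO as baseline.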

Experiment [5] is described as follows: ATG_Oct_MLP_CIS: Attagene CIS-FACTORIAL HepG2 Assay for human Octamer-Binding Transcription Factor (Oct) (AID 2282993). The following applies: HepG2 Attagene cis-factorial Oct reporter, mRNA; actives raise or lower the signal. An outline of the steps: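 Transient MRTU transfection of HepG2 → 24 h compound treatment → RNA isolation, reverse transcription, PCR → 6-FAM primer extension, HpaI digest → capillary electrophoresis. Activity fitted both directions against DMSO.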

The target in experiment [6] is Cellular tumor antigen p53 (Homo sapiens) (UniProt P04637). The experiment is described as follows: ATG_p53_CIS: Attagene CIS-FACTORIAL HepG2 Assay for human p53 Transcription Factor (AID 2282994). The following applies: HepG2 p53 cis-element reporter, Attagene mRNA; actives raise or lower the signal. An outline of the steps: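 Steps: transfect HepG2 with multiplexed cis reporter constructs; dose chemicals 24 h; extract RNA, reverse-transcribe, PCR-amplify reporter sequences; FAM-label, HpaI-digest, resolve fragments by CE. Activity fitted both directions relative to DMSO.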
Sequence of Cellular tumor antigen p53 (Homo sapiens) (P04637 whole entry, looked up, the tested form may be a part): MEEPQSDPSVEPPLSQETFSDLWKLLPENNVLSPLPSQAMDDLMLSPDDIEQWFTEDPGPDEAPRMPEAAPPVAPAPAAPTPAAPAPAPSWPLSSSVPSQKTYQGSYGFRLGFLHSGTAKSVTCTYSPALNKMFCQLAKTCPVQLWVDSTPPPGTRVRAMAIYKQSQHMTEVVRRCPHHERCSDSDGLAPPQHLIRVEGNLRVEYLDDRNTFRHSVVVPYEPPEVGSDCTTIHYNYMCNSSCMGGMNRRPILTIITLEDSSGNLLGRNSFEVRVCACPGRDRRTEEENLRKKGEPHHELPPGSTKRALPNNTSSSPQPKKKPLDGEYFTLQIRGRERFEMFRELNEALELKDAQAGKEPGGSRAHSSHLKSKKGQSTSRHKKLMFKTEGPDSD

Experiment [7] is described as follows: BSK_3C_TissueFactor: BioMAP Diversity Plus: 3C Assay for Tissue Factor Biomarker Activity (AID 2282997). The settings on record: BioMAP 3C HUVEC, tissue factor biomarker readout; actives raise or lower the signal. In short, it runs like this: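 HUVEC, 3C system, 24 h post-dose; Tissue Factor by ELISA; bidirectional fit vs DMSO baseline.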
Experiment [8] can be described thus: BSK_3C_uPAR: BioMAP Diversity Plus: 3C Assay for Urokinase-type plasminogen activator receptor (uPAR) Biomarker Activity (AID 2282998). The following applies: BioMAP 3C HUVEC, uPAR biomarker ELISA; actives raise or lower the signal. In short, it runs like this: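 ELISA readout of uPAR on human vascular endothelium (umbilical vein primary cells), taken 24 h after chemical dosing. Increases and decreases are both fitted relative to DMSO vehicle.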

The nature of experiment [9]: BSK_3C_VCAM1: BioMAP Diversity Plus: 3C Assay for Vascular cell adhesion molecule 1 (VCAM1) Biomarker Activity (AID 2282999). The settings on record: BioMAP 3C HUVEC, VCAM1 ELISA, cytokine-stimulated; actives raise or lower the signal. An outline of the steps: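 HUVEC primary cells, 24 h compound exposure; VCAM-1 by ELISA; gain/loss of signal fitted bidirectionally vs DMSO baseline.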
A general note: An ELISA detects its analyte on a solid surface through an enzyme-linked reagent.

Experiment [10] in a line: BSK_4H_Eotaxin3: BioMAP Diversity Plus: 4H Assay for Eotaxin 3 Biomarker Activity (AID 2283000).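 On outcome: CCL26 protein level quantified by ELISA in parallel with SRB cytotoxicity check.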 The settings on record: primary human endothelial cells (HUVEC); actives raise or lower the signal. In short, it runs like this: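 Readout is Eotaxin-3 (CCL26) level by ELISA in primary human umbilical vein endothelial cells harvested 24 h after chemical exposure; activity fitted in both directions against DMSO control.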

The structures appear in SMILES notation. “And” between values parts separate entries of the source, which are not always exact repeats. Equal values may be shown once. A structure can be active in one record and inactive in another. The source made the active and inactive calls. How the source made its calls: active means hit-call score of the fitted dose curve at least 0.9, where 1 is the maximum; inactive means score below 0.9.

Sequence of Myc proto-oncogene protein (Homo sapiens) (P01106 whole entry, looked up, the tested form may be a part): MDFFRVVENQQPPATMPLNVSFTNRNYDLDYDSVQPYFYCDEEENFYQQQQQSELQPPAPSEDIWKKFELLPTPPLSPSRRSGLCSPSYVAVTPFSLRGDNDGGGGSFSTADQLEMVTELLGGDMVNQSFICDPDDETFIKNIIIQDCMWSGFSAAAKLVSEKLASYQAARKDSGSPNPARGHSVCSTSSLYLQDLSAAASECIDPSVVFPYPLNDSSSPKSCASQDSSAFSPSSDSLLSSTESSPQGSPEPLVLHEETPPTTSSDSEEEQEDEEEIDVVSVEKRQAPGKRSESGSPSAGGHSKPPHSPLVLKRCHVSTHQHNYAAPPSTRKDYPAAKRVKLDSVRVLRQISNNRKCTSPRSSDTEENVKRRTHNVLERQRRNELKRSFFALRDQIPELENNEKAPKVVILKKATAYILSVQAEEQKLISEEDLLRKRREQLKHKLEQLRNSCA

Consider `Cc1cccc(N)c1N`, for which the outcome in experiment [1], in experiment [2], in [3], in experiment [6], in [7] and in [8] was inactive. In addition, the result in [10] was inactive. The results for the AC50 in experiment [4], in experiment [5] and in experiment [9] were 21.6 µM (active), 167 µM (active) and 16 µM (active), respectively.

Regarding `CC(C)(O)c1cnn2c(-c3ccc(F)c(-c4c(F)cccc4C#N)c3)cnc2n1`, the call in experiment [1], in experiment [2], in experiment [3] and in experiment [5] was inactive. Besides, the AC50 – broadly, the concentration giving half of the maximal activity seen – in experiment [4] was 19.8 µM (active); in [6] it was 8.54 µM (active); in experiment [7], 28.2 µM (active); in experiment [9], 35.3 µM (active); in [10], 33.6 µM (active).

On to `CCNS(=O)(=O)C(F)(F)C(F)(F)C(F)(F)C(F)(F)C(F)(F)C(F)(F)C(F)(F)C(F)(F)F`, for which the AC50 in experiment [1] was 117 µM (active) and 61.4 µM (active); in experiment [2], 96.5 µM (active); in experiment [4], 25.7 µM (active) and 41.5 µM (active) and 13.3 µM (active); in experiment [5], 96.5 µM (active); in [8], 19.6 µM (active); in [9], 14.8 µM (active). Also, in [10], the AC50 was 22.4 µM (active) and 17 µM (active). The result in experiment [1], in experiment [2], in [5], in [7], in experiment [8] and in [9] was inactive. Besides, the outcome in [10] was inactive.

As to `Clc1ccc(C(c2ccc(Cl)cc2)C(Cl)Cl)cc1`, the AC50 in experiment [1] is 60.5 µM (active); in experiment [2] it was 44.6 µM (active); in experiment [4], 51.1 µM (active); in experiment [5], 49.7 µM (active); in experiment [7], 32.2 µM (active); in [8], 14.1 µM (active). In addition, the AC50 is 31.4 µM (active) in [9] and 28.7 µM (active) in [10]. For the same compound, the outcome in [3] and in [6] was inactive.

With `CCC[CH2][Sn]([Cl])([CH2]CCC)[CH2]CCC`, the compound was called inactive in experiment [1], in experiment [2] and in [5]. Moreover, the AC50 was 601 nM (active) in experiment [3]; 0.281 µM (active) in [4]; 0.771 µM (active) in experiment [6]; 0.148 µM (active) in experiment [7]; 0.148 µM (active) in [8]; 0.148 µM (active) in experiment [9]. The AC50 in experiment [10] is 0.148 µM (active).

In the case of `COP(=S)(OC)SCN1C(=O)c2ccccc2C1=O`, the compound was called inactive in experiment [1], in [2], in experiment [3], in experiment [4], in [5] and in experiment [6]. Also, the outcome in experiment [8], in experiment [9] and in [10] was inactive. Besides, the AC50 in experiment [7] was 7.76 µM (active).

For the compound `Cc1ccc(N)cc1`, the compound was classed as inactive in experiment [1], in experiment [2], in [3], in [4], in [5] and in experiment [6]. Further, the result in [7], in experiment [9] and in [10] was inactive.

As for `[As]#[In]`, the compound was classed as inactive in [1], in experiment [2], in experiment [3], in experiment [4], in [5] and in [6]. Moreover, the outcome in experiment [7], in [8], in experiment [9] and in [10] was inactive.

Turning to `Cc1ccc(N)c(N)c1`, the call in experiment [1], in experiment [2], in experiment [3], in experiment [6], in experiment [7] and in experiment [8] was inactive. In addition, the outcome in experiment [10] was inactive. The AC50 was 8.84 µM (active) in experiment [4], 42.3 µM (active) in [5] and 5.57 µM (active) in [9].

In the case of `CC(C)(C)C(O)(CCc1ccc(Cl)cc1)Cn1cncn1` (stereo unspecified), the call in experiment [1], in experiment [2], in experiment [3], in [5], in experiment [6] and in experiment [7] was inactive. The outcome in experiment [8], in experiment [9] and in experiment [10] was inactive. Also, the AC50 in experiment [4] is 88.8 µM (active).

For `CC(O)CCO` (stereo unspecified), the outcome in experiment [1], in experiment [2], in experiment [3], in experiment [4], in experiment [5] and in experiment [6] was inactive. Further, the result in [7], in experiment [9] and in [10] was inactive.

On to `COC(=O)c1ccccc1N`, for which the compound was called inactive in experiment [1], in [2], in experiment [3], in experiment [4], in [5] and in experiment [6]. The result in [7], in experiment [8], in experiment [9] and in experiment [10] was inactive.

As to `c1ccc(N=Nc2ccccc2)cc1`, the result in [1], in experiment [2], in experiment [3], in [5], in experiment [6] and in experiment [7] was inactive. Moreover, the outcome in experiment [9] and in experiment [10] was inactive. Besides, the AC50 in experiment [4] is 61.2 µM (active).

With `ClCCOCCCl`, the compound was classed as inactive in [1], in [2], in experiment [3], in experiment [4], in [5] and in experiment [6]. Besides, the result in [7], in experiment [8], in experiment [9] and in [10] was inactive.

Take `CC(C)(C)OOC(=O)c1ccccc1`: the outcome in experiment [1], in [2], in experiment [3], in experiment [5], in experiment [7] and in [9] was inactive. Moreover, in experiment [10], the outcome was inactive. For the same compound, the AC50 in experiment [4] is 79.5 µM (active); in experiment [6] it was 136 µM (active).

Turning to `CN(C)c1ccc(C(=O)c2ccc(N(C)C)cc2)cc1`, the compound was classed as inactive in [1], in experiment [2], in experiment [3], in experiment [4], in experiment [5] and in [6]. In addition, the outcome in experiment [7], in experiment [9] and in experiment [10] was inactive.

`O=C(N[C@H](c1ccccc1)[C@@H]1CN2CCC1CC2)c1c(Cl)ccc(C(F)(F)F)c1Cl`: the outcome in experiment [1], in experiment [2], in [3], in experiment [5], in experiment [6] and in experiment [7] was inactive. For the same compound, the outcome in experiment [9] and in [10] was inactive. Further, the AC50 in experiment [4] was 3.02 µM (active); in [8], 17.7 µM (active).

Take `CO[C@@H]1[C@H](OC(=O)NC(=O)CCl)CC[C@]2(CO2)[C@H]1[C@@]1(C)O[C@@H]1CC=C(C)C`: the compound was classed as inactive in experiment [1], in experiment [2], in experiment [3], in experiment [6] and in experiment [8]. The AC50 was 4.98 µM (active) in experiment [4]; 40.5 µM (active) in experiment [5]; 3.62 µM (active) in [7]; 6.87 µM (active) in [9]; 4.41 µM (active) in experiment [10].

In the case of `C[C@]12C=CC3=C4CCC(=O)C=C4CC[C@H]3[C@@H]1CC[C@@H]2O`, the AC50 is 11.9 µM (active) in [1]; 19.8 µM (active) and 70.6 µM (active) and 40.3 µM (active) in [3]; 17.5 µM (active) and 11.3 µM (active) in experiment [4]; 71.1 µM (active) and 13.9 µM (active) and 9.62 µM (active) in experiment [5]; 7.23 µM (active) in [8]; 9.42 µM (active) in experiment [9]. Besides, the compound was called inactive in experiment [1], in experiment [2], in experiment [3], in experiment [4], in experiment [5] and in [7]. The outcome in experiment [10] was inactive.
